Test [1] concerns the target Bile acid receptor (Homo sapiens) (UniProt Q96RI1). Nature of the test: NVS_NR_hFXR_Agonist: NovaScreen (NVS) Nuclear Receptor Binding Assay for human Farnesoid X Receptor Agonism (FXR) (AID 2283347). The essentials: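 Cell-free TR-FRET binding assay with extracted human FXR protein, agonist format, read 1 h after dosing. Primary screen at 25 uM single concentration in duplicate, actives retested in concentration series; gain of signal versus DMSO.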

The target of test [2] is human Constitutive Androstane Receptor (CAR), NR1I3 (gene 9970) (UniProt Q14994). Nature of the test: NVS_NR_hCAR_Antagonist: NovaScreen (NVS) Nuclear Receptor Binding Assay for human Constitutive Androstane Receptor Antagonism (CAR) (AID 2283344). The essentials:
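Cell-free TR-FRET binding read 1 h after dosing, antagonist mode; loss of signal versus DMSO baseline. Primary screen in duplicate at a single 25 uM; actives retested in concentration series.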

Test [3] concerns the target rat Peripheral-type Benzodiazepine Receptor (PBR), Tspo (gene 24230) (UniProt P16257). Nature of the test: NVS_MP_rPBR: NovaScreen (NVS) Membrane Protein Assay for rat Peripheral-type Benzodiazepine Receptor (PBR) (AID 2283335). In a few lines:
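Radioligand displacement, rat kidney membrane prep, 1 h exposure, filter-based scintillation read; DMSO baseline, loss-of-signal scored. Primary screen at 25 uM in duplicate, actives followed up in concentration series.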

Records with an inconclusive call do not appear. The source made the active and inactive calls. The calls were made as follows: active = hit-call score of the fitted dose curve at least 0.9, where 1 is the maximum; inconclusive = response in the unintended direction; inactive = score below 0.9.

human Constitutive Androstane Receptor (CAR), NR1I3 (gene 9970), sequence (Q14994 whole entry, looked up): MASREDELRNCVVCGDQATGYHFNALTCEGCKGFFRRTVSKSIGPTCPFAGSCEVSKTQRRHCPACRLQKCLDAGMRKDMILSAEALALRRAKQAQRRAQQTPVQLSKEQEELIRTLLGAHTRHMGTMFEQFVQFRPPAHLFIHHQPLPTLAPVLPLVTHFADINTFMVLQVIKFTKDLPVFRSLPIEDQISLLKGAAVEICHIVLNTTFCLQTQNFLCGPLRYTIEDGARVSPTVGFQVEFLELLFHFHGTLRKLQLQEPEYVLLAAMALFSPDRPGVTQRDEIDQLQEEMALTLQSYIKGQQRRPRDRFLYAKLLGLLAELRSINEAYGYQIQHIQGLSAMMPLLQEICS
Bile acid receptor (Homo sapiens), sequence (Q96RI1 whole entry, looked up): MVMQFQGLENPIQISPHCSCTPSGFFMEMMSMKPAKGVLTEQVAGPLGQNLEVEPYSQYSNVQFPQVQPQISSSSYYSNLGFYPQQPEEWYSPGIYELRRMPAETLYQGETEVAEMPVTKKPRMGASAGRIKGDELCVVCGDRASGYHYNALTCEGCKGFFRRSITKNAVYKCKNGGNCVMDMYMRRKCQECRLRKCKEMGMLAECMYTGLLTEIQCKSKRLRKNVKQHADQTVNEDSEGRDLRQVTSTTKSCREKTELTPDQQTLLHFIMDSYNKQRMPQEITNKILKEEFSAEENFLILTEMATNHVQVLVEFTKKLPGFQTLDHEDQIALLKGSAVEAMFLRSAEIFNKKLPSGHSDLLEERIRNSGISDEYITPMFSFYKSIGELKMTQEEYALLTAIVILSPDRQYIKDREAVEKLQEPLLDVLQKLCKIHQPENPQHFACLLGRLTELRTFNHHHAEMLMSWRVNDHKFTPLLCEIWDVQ
rat Peripheral-type Benzodiazepine Receptor (PBR), Tspo (gene 24230), sequence (P16257 whole entry, looked up): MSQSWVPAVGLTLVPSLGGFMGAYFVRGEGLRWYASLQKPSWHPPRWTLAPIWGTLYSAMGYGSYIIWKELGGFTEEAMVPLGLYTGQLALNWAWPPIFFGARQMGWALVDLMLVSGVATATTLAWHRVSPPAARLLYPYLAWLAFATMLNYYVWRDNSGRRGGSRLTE

Turning to `CCCCOC(=O)c1ccccc1C(=O)O`, the outcome in test [1] was inactive.

Take `CSC1=N[C@@](C)(c2ccccc2)C(=O)N1Nc1ccccc1`: the half-maximal activity concentration (AC50) (in general, the midpoint of the concentration-response curve, whichever way the signal moves) in test [2] was 3.63 µM (active).

As for `CCC(=NOC/C=C/Cl)C1=C(O)CC(C2CCOCC2)CC1=O` (stereo not given), the molecule was classed as inactive in test [3] and in test [2].

Turning to `CNC(=O)Oc1cccc2c1OC(C)(C)O2`, the molecule was called inactive in test [2].
